# GPR32 ag = agonists of human resolvin D1 receptor DRV1 (GPR32). O75388. CHO-K1 GPR32 beta-arrestin PathHunter luminescence, 90 min; zero percent set by DMSO-only wells. activation, % at 76.9 µM. 2.5% of 48,000 active. AID 1346428;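 active = activation of at least 60% and not above a set upper limit, about 1 call in 100 departs from these limits; inconclusive = activation of 40% to 60%, or above that upper limit; inactive = activation under 40%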; note: 0% is about no effect
# Target sequence (O75388 whole entry, looked up): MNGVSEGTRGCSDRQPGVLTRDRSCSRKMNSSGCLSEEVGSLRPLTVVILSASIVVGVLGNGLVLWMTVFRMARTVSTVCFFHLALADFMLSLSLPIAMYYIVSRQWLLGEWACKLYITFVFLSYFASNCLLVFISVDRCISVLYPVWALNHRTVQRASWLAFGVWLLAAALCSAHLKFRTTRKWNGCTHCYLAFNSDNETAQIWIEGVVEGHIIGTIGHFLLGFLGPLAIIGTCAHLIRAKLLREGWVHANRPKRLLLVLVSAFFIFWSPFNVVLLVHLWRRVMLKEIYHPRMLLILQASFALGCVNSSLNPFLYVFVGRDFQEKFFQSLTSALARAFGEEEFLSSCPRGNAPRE
#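 PathHunter beta-arrestin recruitment in CHO-K1 cells stably expressing ProLink-tagged GPR32. Cells were exposed to compound for 90 min at 37 C, then chemiluminescence was read after 1 h detection at ambient temperature; DMSO served as basal control.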
# HTT promoter inh = inhibits huntingtin promoter activity. 0.93% of 48,000 active. HEK293 HTT promoter firefly luciferase reporter, 24 h. Potency, µM (titrated, usually from 57.5 µM), for the others: at the top dose activity change, negative = inhibition, usual class: inhibitors. AID 1508623; note: potency is the fitted concentration of half-maximal effect; nearly all actives have a fitted effect of over 50% in size
#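 HEK293 cells carrying firefly luciferase reporters were seeded at 2,500 per well in Opti-MEM and cultured for 24 h. They were then treated with compounds at up to 57.5 uM final for 24 h at 37 degrees C before Dual-Glo luminescence readout.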
# HTT-AS promoter = HTT-AS promoter activation; HEK293 HTT-AS promoter firefly luciferase reporter, 24 h; response scale: percent change from vehicle, -100% = no light; Potency, µM (doses to about 57.5 µM), without a hit: top-dose activity change, positive = activation, actives largely listed as activators; 0.24% of 48,000 active; AID 1508624; note: potency is the fitted concentration of half-maximal effect; nearly all actives have a fitted effect of over 55% in size
#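 HEK293 luciferase promoter-reporter cells (2,500/well) plated 24 h, then compounds added at up to 57.5 uM final for 24 h at 37 °C. Firefly luminescence by Dual-Glo, normalized to vehicle (0%) and zero RLU (-100%).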
# Active calls of the source: *; ? = inconclusive; / = no result given; ! = not confirmed by another sample; [ ] = another dose, or the depositor's remark. Sampled rows, rich in hits. Any-hit rate of the full collection: about 3.7%. Unless noted, calls come from the whole dose curve; as a rule, active = well fitted curve in the direction sought with a large enough effect; inconclusive = small, poorly fitted or top-dose-only effect, or another doubt; inactive = no such curve, though single readings can be large; an effect the other way counts as inactive or inconclusive.
SMILES,GPR32 ag,HTT promoter inh,HTT-AS promoter
COc1ccccc1-c1cc2nc(C)c(CCC(=O)Nc3ccc(Br)c(C)c3)c(C)n2n1,-1,?,-51%
O=C(Nc1ccccc1F)c1ccc2c(Cl)c3c(nc2c1)CCC3,22,13µM*,-68%
Cc1noc(NS(=O)(=O)c2ccc(NC(=O)c3ccc(Br)cc3)cc2)c1C,13,-10%,7%
Cc1cccc(N2CCN(C(=O)CCNS(=O)(=O)c3ccc4c(c3)CCN4C(=O)C3CC3)CC2)c1C,44,?,-41%
COc1ccc(C2C=C(c3ccc(Cl)cc3)Nc3nc(-c4ccc(Cl)cc4)nn32)cc1 (stereo unspecified),10,25µM*,-92%
O=C(NCCc1ccccc1)c1ccc(CSc2nc3ccncc3n2Cc2ccc(F)cc2)cc1,-15,-26%,-10%
CCS(=O)(=O)c1nc2ccccc2n1CC(=O)Nc1ccccc1C(=O)OC,6,36%[11.5 µM],?
CC(C)c1c(C(=O)Nc2ccccc2)c(-c2ccccc2)c(-c2ccc(F)cc2)n1CC[C@H](O)C[C@@H](O)CC(=O)O,/,6%,-13%
CC(C)CN1CCc2nc(N3CCN(c4ncccn4)CC3)ncc2C1,-25,7%,16%
COc1ccc2[nH]cc(CCNC(=O)Nc3cccc(F)c3)c2c1,93*,-4%,-17%
CC(C)CC(=O)Nc1n[nH]c2c1CN(C(=O)C1CCN(C)CC1)C2(C)C,/,?,-48%
O=S(=O)(NCCc1csc2nc(-c3ccccc3)nn12)c1ccc(Oc2ccccc2)cc1,2,?,-55%
O=C(CCNS(=O)(=O)c1ccc2c(c1)CCN2C(=O)C1CC1)N1CCN(c2ccc(F)cc2)CC1,69*,?,-45%
Cc1ccccc1-c1nnn(CC(=O)Nc2sc3c(c2C#N)CCC(C(C)(C)C)C3)n1 (stereo unspecified),26,-7%,-13%
Cc1nc2cccnc2n1C1CCN(C(=O)Nc2ccc(Cl)cc2)CC1,88*,9%,10%
Cc1nn(Cc2ccc(Cl)cc2)c(C)c1NC(=O)c1noc2c1CCc1ccccc1-2,107*,/,/
CCc1ccc(NC(=O)Cn2nc3c4ccccc4n(Cc4ccccc4)cc-3c2=O)cc1,84*,-8%,-7%
Cc1cccc(Nc2nc(-c3ccccc3)nc3ccccc23)c1,110*,-23%,-30%
O=C(NCCc1csc2nc(-c3ccc(F)cc3)nn12)c1cccc(C(F)(F)F)c1,-2,?,-29%
COc1ccc(CNC(=O)CCc2c(C)c3cc4c(C)c(C)oc4cc3oc2=O)cc1,-12,-3%,-13%
COc1ccc(-c2nc3ccccc3s2)cc1NC(=O)c1ccccc1F,-3,-1%,-9%
Cc1cc2c(F)c(Oc3ncnn4cc(OC[C@@H](C)O)c(C)c34)ccc2[nH]1,/,-22%,-30%
CCc1ccc(CNC(=O)C2CCN(c3nnc(-n4c(C)ccc4C)s3)CC2)cc1,-21,?,-22%
O=C(O)c1ccnc(-c2cc(C(=O)NCCc3ccccc3)ccn2)c1,/,3%,/
O=c1[nH]c(=O)n([C@H]2C[C@@H](O)[C@@H](CO)O2)cc1C(F)(F)F,/,-12%,-19%
SMILES,GPR32 ag,HTT promoter inh,HTT-AS promoter
Cc1cc(=O)[nH]c2nnc(SCC(=O)Nc3cc(C(F)(F)F)ccc3Cl)n12,38,-15%,-20%
CC(C)CCNC(=O)C1CCN(C(=O)c2cc3sccc3n2Cc2ccc(Cl)cc2)CC1,-15,25µM*,-62%
COc1ccc(Cl)cc1NC(=O)CN(c1cc(C)cc(C)c1)S(=O)(=O)c1c(C)n[nH]c1C,45,?,-38%
COc1ccc(-c2[nH]c(-c3ccccc3)nc2SCC(=O)Nc2ccc3c(c2)OCO3)cc1,-4,?,-25%
COc1ccccc1NC(=O)C1CCN(S(=O)(=O)c2ccc3[nH]c4c(c3c2)CCCCC4)CC1,-9,?,-31%
CCOC(=O)c1cccc(NC(=O)c2cc3cc4ccc(C)cc4nc3s2)c1,1,9%,5%
CN(C)CC=CC(=O)Nc1cc2c(Nc3ccc(F)c(Cl)c3)ncnc2cc1O[C@H]1CCOC1,/,?,-45%
O=C(NC1CCCCC1)c1cc(Nc2cccc(C(F)(F)F)c2)nc2ccccc12,7,-21%,-6%
CCS(=O)(=O)N1CCc2cc(C(=O)NCCc3ccccc3)ccc21,-8,56%,?
Cc1ccc(C)c(CN2C(=O)C(O)(c3c[nH]c4ccccc34)c3ccccc32)c1 (stereo unspecified),84*,?,-31%
COc1ccc(CCNS(=O)(=O)c2ccc(F)c(C(=O)Nc3ccc(Cl)cc3)c2)cc1OC,64*,?,-42%
CCOc1ccc(NS(=O)(=O)c2ccc3[nH]cc(C(=O)NCc4ccco4)c(=O)c3c2)cc1,67*,-8%,-30%
COc1ccc(NC(=O)Nc2nnc(C)s2)cc1,-12,31%,11µM*
